Hits are enriched below; roughly 17% of the tested compounds scored in any of these assays.
HT1080 IDH1KD tx – toxicity to HT-1080 IDH1 knockdown cells (counter line); actives 2% (n = 360,000); Potency, µM (titrated, usually from 46.1 µM), for the others: top-dose activity, negative = toxicity, actives largely listed as cytotoxic; HT-1080 IDH1 knockdown viability, ATP luminescence, 48 h;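 further: 0% = DMSO wells and -100% = cell-free medium wells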
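Knockdown cells (IDH1KD HT-1080) received compounds 2 h after plating at 750 cells/well and were kept 48 h at 37 °C in 5% FBS RPMI. A CellTiter-Glo luminescence read gave % activity for curve fitting.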
TGFb inhibitor – TGF-b pathway inhibition. HepG2 CAGA-GFP TGF-b/SMAD3 reporter, GFP fluorescence, 18 h; TGF-beta stimulated, 500 pg/mL final. Potency, µM (series often up to 46.1 µM), for inactives: at the top dose activity, negative = inhibition, usual class: inhibitors. actives 1.2% (n = 410,000). AID 588855; further: on the % scale 0 is the no-effect control and ±100 the full control effect; nearly all actives have a fitted effect of over 65% in size
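HEPG2 CAGA-GFP reporter cells (1000/well, DMEM with 1% FBS) received compounds, then recombinant TGF-beta at 500 pg/mL final for 18 hours at 37 degrees C. Per-cell GFP summed per well was normalised to unstimulated and stimulated DMSO controls before curve fitting.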
HT1080-NT tox – kills 2HG-producing HT-1080-NT fibrosarcoma cells | AID 686970 | actives 1.6% (n = 360,000) | Potency, µM (series often up to 46.1 µM), inactives show at the top dose activity, negative = less viability, actives largely listed as cytotoxic | HT-1080-NT fibrosarcoma viability, CellTiter-Glo ATP luminescence, 48 h;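 further: NT is the 2HG producing partner of a matched IDH1 knockdown line; 0% = DMSO-treated cells and -100% = media-only wells without cells; nearly all actives have a fitted effect of over 55% in size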
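Viability of the 2HG-overproducing fibrosarcoma line after 48 hours of compound exposure at 37 degrees C was determined by luminescence with CellTiter-Glo, and concentration-effect curves were then fitted and categorized.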
DT40 TDP1 no CPT – qHTS for Inhibitors of human tyrosyl-DNA phosphodiesterase 1 (TDP1): qHTS in cells in absence of CPT; DT40 Tdp1-/- hTDP1 cells, no CPT, ATP luminescence, 48 h; Potency, µM (titrated, usually from 46.2 µM), inactives show top-dose activity change, negative = growth inhibition, hits mostly inhibitors; actives 15% (n = 420,000); further: on the % scale 0 is the no-effect control and ±100 the full control effect; nearly all actives have a fitted effect of over 55% in size
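Readout: luminescence from CellTiter-Glo after 30 min in the dark at RT. Cells: DT40 Tdp1-/- with stable hTDP1, 400/well. Exposure: compounds alone, ≥48 hr, 37 °C.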
TDP1 cell CPT – growth inhibition of DT40 Tdp1-/-;hTDP1 cells with camptothecin (screen for TDP1 inhibitors) | chicken DT40 Tdp1-/-;hTDP1 cells + 20 nM CPT, ATP luminescence, 48 h | Potency, µM (highest dose often 46.2 µM), for inactives: at the highest dose activity change, negative = growth inhibition, most hits filed as inhibitors | actives 12% (n = 420,000) | AID 686979; further: on the % scale 0 is the no-effect control and ±100 the full control effect; nearly all actives have a fitted effect of over 55% in size
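Chicken DT40 Tdp1-/- cells complemented with human TDP1, 400 cells/well, exposed to compounds plus 20 nM camptothecin for at least 48 h at 37 C; viability read as ATP content by CellTiter-Glo luminescence.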
HepG2 viability – HepG2 cytotoxicity, counter-screen for TGF-b inhibitors; Potency, µM (titrated, usually from 46.1 µM), inactives show at the top dose activity change, negative = cytotoxicity, usual class: cytotoxic; actives 0.76% (n = 410,000); AID 588856; HepG2 CAGA-GFP viability, ATP luminescence, 18 h
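CellTiter-Glo luminescence gave cytotoxicity after 18 hours at 37 degrees C. The cells were HepG2 CAGA-GFP in 1% FBS DMEM, stimulated with 500 pg/mL TGF-beta after compound addition. %Activity was normalised to no-cell wells (complete cell-killing) and DMSO (no toxicity), and curves were fitted and classified.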
The depositor's hits bear a star; ? = inconclusive; / = no result shown; ! = not active in a repeat; [ ] = another dose, or the depositor's remark. The call rests on the fitted dose curve; in most records, active means well fitted curve in the direction sought with a large enough effect; inconclusive means small, poorly fitted or top-dose-only effect, or another doubt; inactive means no such curve, though single readings can be large; an effect the other way counts as inactive or inconclusive. Potency means the concentration at half of the fitted maximal effect.

SMILES | HT1080 IDH1KD tx | TGFb inhibitor | HT1080-NT tox | DT40 TDP1 no CPT | TDP1 cell CPT | HepG2 viability
CC(C)c1cccc(-c2csc(C(O)c3cccc(Cl)c3)n2)c1 (stereo not drawn) | ? | ? | ? | 21µM* | 23µM* | -101%
CCCn1cc(CN2CCCC(CNC(=O)c3ccc(F)cc3)C2)c(C)n1 (stereo not drawn) | 2% | 6% | 4% | 10% | -3% | 12%
C=CCN(CC=C)S(=O)(=O)c1ccc(NC(=S)NC(=O)C2CC2)cc1 | ? | 18µM* | ? | 13µM* | 23µM* | -21%
O=C(Nc1cccc(Cl)c1)Nc1nccs1 | -1% | ? | -10% | 16µM* | ? | -30%
O=C(CCCn1c(=O)c2ccccc2n(CC(=O)Nc2cccc(Cl)c2)c1=O)NCc1ccc2c(c1)OCO2 | / | ? | / | 15µM* | ? | -3%
CCCCc1nc(NCCNC(=O)c2ccccc2)c(C#N)c2c1CSC(C)(C)C2 | ? | ? | ? | 13µM* | 23µM* | -3%
COc1ccc(Cl)c2sc(N3CCN(C(C)=O)CC3)nc12 | 3% | 6% | 3% | -1% | -10% | 1%
O=C1C=CC(=O)N1c1ccc(Nc2ccccc2)cc1 | -10% | -6% | -18% | 5.8µM* | 5.8µM* | -7%
CCC1CCCCN1C(=O)c1ccc(OC)c(OC2CCN(C(C)C)CC2)c1 (stereo not drawn) | -1% | 4% | 13% | 0% | -13% | -8%
CCC1(C)Cc2ccccc2-c2nc(NCCCO)n(-c3ccccc3)c(=O)c21 (stereo not drawn) | -11% | -16% | -1% | 4.1µM* | 2.1µM* | -44%
CCOC(=O)c1ccc(S(=O)(=O)NC2CCC(C)CC2)cc1 (stereo not drawn) | -5% | ? | -2% | 21µM* | 16µM* | -2%
O=C(NCc1ccccc1CN1CCCC1)c1cccc(S(=O)(=O)N2CCCC2)c1 | -4% | -8% | -2% | -14% | -6% | -57%
Cc1cc(O)c(C(C)C)cc1NC(=O)Nc1ccc([N+](=O)[O-])cc1 | ? | 1% | -23% | ? | -14% | 9%
CN(C)c1ccc(-c2nc(NC3CCNCC3)c3ccccc3n2)cc1 | / | / | / | 1.2µM* | 1.3µM* | /
CC(C)CC(=O)Nc1nnc(SCC(=O)NC2CCCCC2)s1 | 5% | 4% | 9% | 0% | -3% | -3%
c1ncc(CC2CCNCC2)[nH]1 | / | / | / | -1% | 5% | /
CCOC(=O)COc1cc(C)c(Cl)cc1C(=O)c1ccn2nc(-c3ccc(OC)cc3)cc2n1 | / | 0% | / | 13µM* | ? | -6%
CCn1c(SCC(=O)Nc2nncs2)nnc1C(C)NC(=O)c1ccccc1Br (stereo not drawn) | 13% | 0% | -3% | -22% | 4% | -16%
O=C(Nc1ccc([N+](=O)[O-])c(NC(=O)C2CCCO2)c1)C1CCCO1 (stereo not drawn) | 24% | 21% | 14% | -22% | -19% | 12%
COc1ccc(N2C(=S)N=C(Nc3cccc(C)c3)C23CCCCC3)cc1 | -10% | 2% | -4% | -26% | 6.5µM* | -15%
O=C(c1ccccn1)N(Cc1ccco1)C1(C(=O)NC2CCCC2)CCCCC1 | 20% | -27% | 13% | ? | -28% | -9%
CCOC(=O)N1CCN(CCC(=O)Nc2cccc(C)c2)CC1 | 9% | 4% | 12% | -5% | -5% | 10%
CCn1c(-c2cccnc2Cl)nc2cc(Cl)c(Cl)cc21 | ? | 1% | ? | ? | 18µM* | -13%
O=c1c(C(c2ccccc2)c2c(O)sc3ccccc3c2=O)c(O)sc2ccccc12 | 7%[9.24 µM] | -4% | 0% | 5% | -8% | 2%
CC(C)(C)OC(=O)Nc1ccccc1-n1nnnc1C(C(=O)c1ccc(F)cc1)N1CCN(c2ccccn2)CC1 (stereo not drawn) | 4% | / | 6% | -26% | -2% | /
SMILES | HT1080 IDH1KD tx | TGFb inhibitor | HT1080-NT tox | DT40 TDP1 no CPT | TDP1 cell CPT | HepG2 viability
CCOC(=O)c1c(C)nc(-c2ccccc2)nc1N | 0% | 1% | -8% | -17% | 1% | 2%
CN(c1ccc(C(=O)N2CCN(c3ccc(F)cc3)CC2)cc1)S(C)(=O)=O | -5% | 31% | 1% | ? | 13µM* | 1%
COc1ccc(-c2cc(C)no2)cc1S(=O)(=O)N1CCN(c2cccc(C)c2)C(C)C1 (stereo not drawn) | ? | ? | ? | 23µM* | 16µM* | 9%
O=S1(=O)CCOC[C@H](c2ccccc2)N1Cc1ccc(Cl)c(Cl)c1 | / | ? | / | ? | ? | -11%
CO[C@H]1C[C@@H]2CC[C@@H](C)[C@@](O)(O2)C(=O)C(=O)N2CCCC[C@H]2C(=O)O[C@H]([C@H](C)C[C@@H]2CC[C@@H](O)[C@H](OC)C2)CC(=O)[C@H](C)/C=C(/C)[C@@H](O)[C@@H](OC)C(=O)[C@H](C)C[C@H](C)C=C/C=C\C=C/1C | / | 4.5µM* | / | ? | 4µM* | -28%
Cc1cc(N/N=C/c2ccc(Cl)cc2)nc(NCc2ccccc2)n1 | -21% | ? | -4% | 8.2µM* | 21µM* | -60%
COc1ccccc1CNC(=O)C1CCC(CNS(=O)(=O)c2ccc(C)cc2)CC1 (stereo not drawn) | -20% | -9% | -25% | ? | -1% | -24%
CCC(Sc1nc2n[nH]c(C)c2c(=N)n1-c1cccc(Cl)c1)C(=O)NCCOC (stereo not drawn) | ? | 4% | -28% | 13µM* | 23µM* | -24%
COc1ccc(S(=O)(=O)N2CCC(C(=O)NC(C)c3ccccc3)CC2)cc1 (stereo not drawn) | / | -3% | / | ? | -1% | -5%
COC(=O)[C@@]12C[C@@H](CC(=O)NCc3cccc4ccccc34)C(=O)N(Cc3cccc4ccccc34)C1=CCC(C)(C)C2 | 2% | / | 7% | ? | 18µM* | /
CCOC(=O)N1CCC(N(C(=O)Nc2cccc(OC)c2)C(C)CC)CC1 (stereo not drawn) | -1% | -3% | -27% | 10µM* | 21µM* | 1%
CCC1Cc2c(nc(N)c3c(N)nc(N4CCOCC4)c(C#N)c23)O1 (stereo not drawn) | -5% | 4% | -8% | ? | ? | -8%
O=S(=O)(c1cccc(-c2nc3n(n2)Cc2ccccc2-3)c1)N1CCCC1 | 12% | 0% | -6% | ? | 21µM* | -10%
